Compounds with a hit are over-represented: about 5.4% of the library has one in this group of screens.
MIN6 prolif – inducers of MIN6 beta-cell proliferation, primary screen, ATP luminescence, uHTS | MIN6 cells proliferation, ATPlite luminescence, 48 h; cells starved in 0.2% serum; 100% = growth in 10% serum | proliferation, % at 10 µM | 0.29% of 330,000 active | AID 2380, 2010;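 active means compounds whose signal lies at least 3.5 SD above the mean of all wells on their plate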;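 further: 0% = DMSO-treated cells in low-serum medium and 100% = 10% serum control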
JMJD2C inh – inhibitors of GASC-1 histone demethylase, primary screen, biochemical, fluorescence, DELFIA europium. inhibition, % at 2.35 µM. 0.069% of 330,000 active. GST-JMJD2C(1-420) H3K9me3 demethylation;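 active means more than half of a compound's replicate wells show inhibition beyond 50%, single wells judged on their own value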;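 further: signal counts dimethyl H3K9 product captured on neutravidin plate; 0% = median of DMSO wells and 100% = 0.3 times that DMSO median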
Target sequence (Q9H3R0 1-420 limits assumed): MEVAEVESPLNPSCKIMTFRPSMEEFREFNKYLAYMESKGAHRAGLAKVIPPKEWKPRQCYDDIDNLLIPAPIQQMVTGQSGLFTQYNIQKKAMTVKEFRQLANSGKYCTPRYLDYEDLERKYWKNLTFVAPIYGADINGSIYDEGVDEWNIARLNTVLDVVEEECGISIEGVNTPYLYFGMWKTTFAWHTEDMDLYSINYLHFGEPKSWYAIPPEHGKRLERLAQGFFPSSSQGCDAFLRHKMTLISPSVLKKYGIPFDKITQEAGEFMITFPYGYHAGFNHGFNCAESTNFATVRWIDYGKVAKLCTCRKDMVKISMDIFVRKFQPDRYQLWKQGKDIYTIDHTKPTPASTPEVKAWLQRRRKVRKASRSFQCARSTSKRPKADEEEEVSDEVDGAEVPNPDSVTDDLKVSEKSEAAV
PfM18AAP inh – PfM18AAP inhibitors, malaria aminopeptidase, primary screen, biochemical, QFRET, recombinant enzyme | inhibition, % at 7.35 µM | H-Glu-NHMec fluorogenic cleavage | M18 aspartyl aminopeptidase (Plasmodium falciparum 3D7) | AID 1822, 2009 | 1.2% of 290,000 active;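 active means inhibition above the campaign mean inhibition over all tested compounds plus 3 SD, cut at about 28% in these data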;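 further: 0% = plate median of test compound wells and 100% = 2 mM ZnCl2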
Granule exo inh – LAMP-1 surface exposure blockers, TALL-104 cells – cell-based, flow cytometry, MLPCN library, primary screen | TALL-104 LAMP-1 surface exposure; cells stimulated with thapsigargin and PMA | inhibition, % at 10 µM | 0.66% of 360,000 active | AID 651702, 2012;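 active means inhibition above about 55%, limit read from the data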
ALR inh – inhibitors of human ALR sulfhydryl oxidase, primary screen, biochemical, H2O2 detection, HRP-luminol luminescence, single point; FAD-linked sulfhydryl oxidase ALR (Homo sapiens), P55789; purified ALR, DTT oxidation; inhibition, % (concentration not given with the values); 3.8% of 290,000 active; AID 485317, 2010;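 active means mean replicate inhibition above about 79%, with every replicate also reaching it, limit read from the data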
SMARCA2 act – SMARCA2 (BRM) function activators, primary screen, cell-based, luminescence, high throughput; activation, % at 9.1 µM; MG213 cells, MMTV-luciferase reporter, dexamethasone, overnight; 1% of 370,000 active; in the data active means activation above about 7.8%;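 further: 0% = vehicle wells and 100% = reference activator wells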
* = called active by the depositor; / = not tested or not shown.

SMILES	MIN6 prolif	JMJD2C inh	PfM18AAP inh	Granule exo inh	ALR inh	SMARCA2 act
O=C(NN=C1CCCC1)c1n[nH]c2c1CCCC2	3	2	-9	3	99*	7
CC(C)CCn1c(=O)c2ccccc2n2c(=S)[nH]nc12	1	10	29*	-19	53	-2
C/C=C/C=C/C(=O)N1C[C@H](C)N(C)C[C@H]1C	/	/	/	/	/	7
CCN(CC)C(=O)CNc1nnnn1-c1ccccc1	/	/	/	/	/	1
CCc1ccc2nc(N(CCN(C)C)C(=O)/C=C/c3cccs3)sc2c1	-4	9	3	67*	8	/
Cc1cccc(-c2nc(CS(=O)CC(=O)NCC3CCCO3)c(C)o2)c1 (configuration not stated)	-2	-7	-3	4	/	0
Cc1csc(NC(=O)CSc2nnnn2C)n1	-2	-3	2	2	-4	2
O=[N+]([O-])c1ccc(S(=O)(=O)c2cccc(C(F)(F)F)c2)nc1	-6	-18	/	60*	-9	/
CN(C)S(=O)(=O)c1cccc(C(=O)N/N=C\c2ccccc2[N+](=O)[O-])c1	/	/	/	/	/	1
C[C@@H]1OC(C2CCCCC2)N(C)[C@H]2C[C@H]3c4[nH]c5cccc(-c6ccccc6)c5c4CCN3C[C@@H]12 (some centres not stated)	/	/	/	/	/	0
COc1ccc(/C=N/Nc2nc3ccccc3s2)cc1O	/	-2	21	15	/	-1
COc1ccc(C(=O)/C=C/c2ccc3c(c2)OCCO3)cc1	-4	22	2	2	95*	0
CN(C)c1ccc(C=Nc2ccc(N(C)C)cc2)cc1	-4	2	22	44	97*	0
CCN1/C(=C2/SC(=S)N(NC(C)=O)C2=O)Sc2ccc(Cl)cc21	-1	2	2	7	96*	3
C=CCN1C=CC(=C/C=C(/C#N)C(=O)OCC)C=C1	-3	4	1	4	84*	4
COC(=O)C1=C(C)N(Cc2ccccc2C(F)(F)F)C(=NCc2ccc(OC)cc2)NC1c1ccccc1 (configuration not stated)	/	/	/	/	/	1
O=C(NNC(=S)Nc1ccccc1)c1cccs1	0	-10	10	2	31	4
Cc1cc(C)c2ccc(N)nc2c1O	-6	2	6	-1	91*	2
CC(C)(C)Nc1nc(Cl)nc(Nc2ccccc2)n1	-1	0	-3	-14	98*	2
Cc1ccc(C(=O)N2CCCC(Nc3ccc(C(C)C)cc3)C2)cn1 (configuration not stated)	-2	1	-4	-3	65	0
COc1ccc(-c2csc(N=C(N)N)n2)cc1	-4	12	2	-2	98*	3
Cc1ccc(CNC(=O)Nc2ccc(OC(F)(F)F)cc2)n1C	5	2	23	-3	-22	-1
CC(C)CN1C(=O)C[C@]2(C(=O)N(C)c3ccc(NC(=O)C(F)(F)F)cc32)C1c1ccccc1 (some centres not stated)	/	/	/	/	/	-1
O=C(NC1CCc2ccccc21)c1cc(-c2ccc(Cl)cc2)nc2ccccc12 (configuration not stated)	/	/	/	/	/	-4
COc1cc(/C=C(\C#N)C(=O)NCC2CCCO2)c([N+](=O)[O-])cc1OC (configuration not stated)	-2	11	30*	4	-49	-1
SMILES	MIN6 prolif	JMJD2C inh	PfM18AAP inh	Granule exo inh	ALR inh	SMARCA2 act
O=S(=O)(c1ccc(NC(=S)NCCc2ccccc2)cc1)N1CCOCC1	2	-7	-7	0	-13	-1
COc1ccc(-c2cc(C(=O)N=Nc3c(O)[nH]c4ccccc34)[nH]n2)cc1	/	/	/	/	/	-2
CC(C)Oc1ccc(CN2CCCC(CO)(Cc3ccc(F)cc3)C2)cc1 (configuration not stated)	-3	-4	-5	35	1	2
Cc1ccccc1CC(=O)N1CCC(n2nnc3ncccc32)CC1	/	/	/	/	/	1
COC(=O)c1cccc(Cn2ccc3ccc(-c4ccc5ccn(C(=O)C6CCC6)c5c4)cc32)c1	/	/	/	/	/	0
COc1cc(/C=N/NC(=O)c2cc(C3CC3)[nH]n2)ccc1O	-2	4	0	-8	99*	-5
O=C(CSc1nnc(-c2ccco2)c(-c2ccco2)n1)Nc1ccccc1	-1	-3	32*	0	99*	0
NCCSc1c(-c2ccccc2)[nH]c2ccccc12	-5	-2	2	0	97*	-1
CCOC(=O)/C(=C/C=C1\Sc2cc(OCC)c(OCC)cc2N1CC)C(C)=O	-4	-7	15	-7	92*	-4
CCN(CC)c1ccc(CNc2ccc3c(c2)ncn3C(C)(C)C)cc1	-6	/	26	-4	99*	-3
CCN(CC)CC(=O)c1ccc(-c2ccccc2)cc1	-3	19	5	16	99*	3
Cc1cc(NCCc2c[nH]c3ccccc23)ccc1Nc1cccnc1	/	/	/	/	/	4
COc1cccc(-c2nnc(SCC(=O)OC(C)C)n2-c2ccc(Cl)cc2)c1	/	/	/	/	/	-1
C=CC[C@]1(O)C(=O)N(c2ccccc2)c2ccccc21	/	/	/	/	/	-3
CN(C)/C=C1\C(=O)Nc2ccccc21	-1	2	18	-2	99*	0
NC(=O)NC(=O)COC(=O)CCCSc1nc2ccccc2s1	0	8	6	-2	-4	-9
CCOc1ccc(CCNC(=O)C(O)c2ccccc2)cc1 (configuration not stated)	0	-4	-1	-2	99*	0
Cc1ccc(-c2onc3ccc(Cl)cc23)cc1	3	0	4	1	-9	-2
CCN(CC)C(=O)c1ncn2c1C(=O)N[C@H](C)C2	/	/	/	/	/	-2
Brc1ccc2c(c1)OCCOCCOc1cc(Br)ccc1OCCOCCOCCO2	-4	-5	0	60*	-9	/
CCOc1ccccc1NC(=O)c1nc(S(=O)(=O)Cc2ccccc2)ncc1Cl	-8	4	-43	47	96*	1

Assay outcomes as filed in PubChem.
